# From PubChem BioAssay (EPA / NIEHS)
# Activity calls are given as the source filed them. How the source made its calls: active means hit-call score of the fitted dose curve at least 0.9, where 1 is the maximum; inactive means score below 0.9.
# Read-out: Interferon-gamma inducible Protein 10 (IP10), CXCL10 (gene 3627)
# Test: BSK_KF3CT_IP10: BioMAP Diversity Plus: KF3CT Assay for Interferon-gamma inducible Protein 10 (IP10) Biomarker Activity (AID 2283068)
# Details: primary human keratinocytes with fibroblasts; actives raise or lower the signal
# Procedure: BSK_KF3CT is a cell-based, multiplexed-readout assay that uses keratinocytes and foreskin fibroblasts, a human skin primary cell co-culture, with measurements taken at 24 hours after chemical dosing in a 96-well plate.BSK_KF3CT_IP10 is an assay component measured in the BSK_KF3CT assay. It measures IP-10 antibody related to regulation of gene expression using ELISA technology.Data from the assay component BSK_KF3CT_IP10 was analyzed into 1 assay endpoint. This assay endpoint, BSK_KF3CT_IP10, was analyzed with bidirectional fitting relative to DMSO as the negative control and baseline of activity. Using a type of binding reporter, gain or loss-of-signal activity can be used to understand changes in the signaling as they relate to the gene CXCL10. Furthermore, this assay endpoint can be referred to as a primary readout, because this assay has produced multiple assay endpoints where this one serves a signaling function. To generalize the intended target to other relatable targets, this assay endpoint is annotated to the cytokine intended target family, where the subfamily is chemotactic factor.
# The levels of cell surface (or secreted, indicated by the prefix "s") biomarker endpoints were measured by ELISA. Overt cytotoxicity to cells in confluent adherent cultures (all systems other than the BT system) was assessed by measuring total protein levels using sulforhodamine B (SRB) staining in parallel cultures at the time of biomarker measurements, indicated as SRB endpoints. For proliferation assays for adherent cell types, individual cell types are cultured at sub-confluence and relative cell numbers quantified by SRB staining at time points optimized for each system (48 h: 3C and CASM3C systems; 72 h: BT and HDF3CGF systems; 96 h: SAg system). SRB was performed by staining cells with 0.1% SRB after fixation with 10% TCA and reading wells at 560 nm.Viability and proliferation of PBMC (T cells) was quantified by Alamar Blue reduction for the SAg and BT systems. For PBMC viability (referred to as PBMC Cytotoxicity within the assay endpoint names), cells were plated (75,000/well in a 96-well plate) and then chemical samples added for 1 h before addition of activators, SEB and TSST-1 (20 ng/mL final concentration each). Cells were incubated for 90 h. Then, Alamar Blue (20 uL/well) (Invitrogen, Cat DAL1100) was added for 6 h, and the plates were read with a fluorescence microplate reader at 546/580 nm (excitation/emission). For PBMC proliferation, cells were plated and activated as above but incubated for only 16 h prior to addition of Alamar Blue. Plates were read after 6 h.
SMILES,outcome,AC50
CC(=O)c1ccccc1,inactive,–
OC(CCl)CCl,inactive,–
O=C(NO)C1(NS(=O)(=O)c2ccc(Oc3ccc(F)cc3)cc2)CCOCC1,inactive,–
OCCOCCOCCO,inactive,–
FC(F)C(F)(F)COCC1CO1 (stereo not given),inactive,–
NC(N)=O,inactive,–
c1ccc2ncccc2c1,inactive,–
CCCOc1ccc(S(=O)(=O)N2CCN(CC)CC2)cc1-c1nc2c(CC)n(Cc3ccccn3)nc2c(=O)[nH]1,inactive,–
Cc1cccc(O)c1C,inactive,–
O=C(O)c1ccc2c(c1)nc(C(=O)NC1CCN(C3CC3)CC1)n2Cc1cc(-c2ccc(Cl)s2)on1,inactive,–
CC1(C)C(=O)N(Cl)C(=O)N1Cl,inactive,–
OCC(CO)(CO)CO,inactive,–
OC(Cn1cncn1)(Cn1cncn1)c1ccc(F)cc1F,inactive,–
COCc1nnc(-c2ccc[n+]([O-])c2)n1-c1c(Cl)c(Cl)cc2[nH]c(=O)c(=O)[nH]c12,inactive,–
C[C@]12C=CC(=O)C=C1CC[C@H]1[C@@H]3C[C@@H](O)[C@](O)(C(=O)CO)[C@@]3(C)C[C@H](O)[C@@]12F,inactive,–
C[C@@H](Oc1ccc(CNC(=O)c2cccnc2Oc2ccc3c(c2)OCO3)c(F)c1)C(=O)O,inactive,–
O=S(=O)(O)c1ccc(N=Nc2c(O)ccc3cc(S(=O)(=O)O)ccc23)cc1,inactive,–
CCCCCCCCCCCCCCCCOS(=O)(=O)O,–,11.9 µM (active)
FC(F)=C(F)C(F)(F)C(F)(F)C(F)(F)C(F)(F)C(F)(F)C(F)(F)F,inactive,–
CC[C@H](C)C(=O)O[C@H]1C[C@H](O)C=C2C=C[C@H](C)[C@H](CC[C@@H](O)C[C@@H](O)CC(=O)O)[C@H]21,inactive,–

SMILES,outcome,AC50
CCCCCOC(C)=O,inactive,–
Cc1nc(-c2ccccn2)ncc1C(=O)Nn1cc(C)c2cc(F)ccc21,inactive,–
O=C(O)c1cccc(C(=O)O)c1,inactive,–
CC(C)c1nnc2ccc(-c3ocnc3-c3cc(F)ccc3F)cn12,inactive,–
NC(=O)N1c2ccccc2C=Cc2ccccc21,inactive,–
O=C(O)[C@H](O)[C@@H](O)C(=O)O,inactive,–
O=C(Cl)C(F)(F)C(F)(F)C(F)(F)C(=O)Cl,inactive,–
S=P(N1CC1)(N1CC1)N1CC1,inactive,–
CCCCCCCCN(C)C,inactive,–
CCc1cccc(CC)c1N,inactive,–
c1ccc2c(c1)-c1cccc3c1c-2cc1ccccc13,inactive,–
CCCCC(CC)C(=O)OCCOCCOCCOC(=O)C(CC)CCCC (stereo not given),inactive,–
OCc1ccccc1,inactive,–
O=S(=O)(O)CCC(F)(F)C(F)(F)C(F)(F)C(F)(F)C(F)(F)C(F)(F)F,inactive,–
c1ccc2cc3ccccc3cc2c1,inactive,–
NC(=O)NN=Cc1ccc([N+](=O)[O-])o1,inactive,–
OCc1c[nH]c2ccccc12,inactive,–
COc1cc(C(C)C)c2c(c1)S(=O)(=O)N(COc1cc(=O)n3cccc(OCCN4CCCCC4)c3n1)C2=O,–,7.22 µM (active)
Cc1nccn1-c1ccc(Sc2cccc(C3(C(N)=O)CCOCC3)c2)cc1,inactive,–
CCCCCCCCCC,inactive,–
